Measured values taken from PubChem BioAssay AID1159580 (chemical genetic matrix, 2015).
Where “and” joins values, the source holds several entries; their conditions need not be identical. Equal entries are not always repeated. Screen size: about 5,500 compounds; about 2,000 (36%) were called active. Not shown: some 18% with an inconclusive outcome. No stated cut-off is given here; in the data, active means normalized growth mostly below about 0.91 (no sharp cut-off); inconclusive means no clear call, values can overlap the other calls; inactive means mostly above about 0.92. This is one part of the list.

Test: chemical genetic growth profiling, strain panel (AID 1159580);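 further: tested at 20 µM; growth read once vehicle control cultures reached saturation at 30 °C; 1 = growth at the plate median or of vehicle wells; lower values mean less growth of the strain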
Conditions: S. cerevisiae deletion strains, growth OD

Measured: normalized growth

CNC(C)[C@@H]1CC[C@@H](N)[C@@H](OC2[C@@H](N)C[C@@H](N)[C@H](OC3OC[C@](C)(O)[C@H](NC)[C@H]3O)[C@H]2O)O1 (stereo partly drawn)
inactive: locus YAL013W, strain DEP1, hits give low values 1.02 | locus YAL021C, strain ccr4, hits give low values 1.02 | locus YAL026C, strain drs2, hits give low values 0.997 | locus YAL030W, strain snc1, hits give low values 0.998 | locus YBL061C, strain skt5, hits give low values 0.977 | locus YBR009C, strain hhf1, hits give low values 1.01 | locus YBR021W, strain FUR4, hits give low values 1.02 | locus YBR023C, strain chs3, hits give low values 0.988 | locus YBR171W, strain sec66, hits give low values 0.986 | locus YBR229C, strain ROT2, hits give low values 1.02 | locus YBR231C, strain swc5, hits give low values 0.982 | locus YBR279W, strain paf1, hits give low values 0.991 | locus YCL011C, strain gbp2, hits give low values 1.01 | locus YCL016C, strain dcc1, hits give low values 1 | locus YCL029C, strain bik1, hits give low values 1.01 | locus YCL069W, strain vba3, hits give low values 0.992 | locus YCR088W, strain abp1, hits give low values 0.999 | locus YDL005C, strain med2, hits give low values 0.98 | locus YDL035C, strain GPR1, hits give low values 1.01 | locus YDL040C, strain nat1, hits give low values 0.994 | locus YDL074C, strain BRE1, hits give low values 1.03 | locus YDL101C, strain DUN1, hits give low values 1.01 | locus YDL134C, strain PPH21, hits give low values 1 | locus YDL185W, strain tfp1, hits give low values 1.02 | locus YDL192W, strain arf1, hits give low values 1.04 | locus YDR001C, strain nth1, hits give low values 0.988 | locus YDR069C, strain doa4, hits give low values 0.988 | locus YDR101C, strain arx1, hits give low values 0.992 | locus YDR137W, strain rgp1, hits give low values 1.01 | locus YDR150W, strain NUM1, hits give low values 1.01 | locus YDR159W, strain sac3, hits give low values 0.995 | locus YDR162C, strain NBP2, hits give low values 1.01 | locus YDR195W, strain ref2 0.947 | locus YDR297W, strain sur2, hits give low values 0.983 | locus YDR318W, strain mcm21, hits give low values 1.02 | locus YDR334W, strain swr1, hits give low values 0.98 | locus YDR335W, strain msn5, hits give low values 0.98 | locus YDR388W, hits give low values 1.01 | locus YDR392W, strain spt3, hits give low values 1.03 | locus YDR502C, strain sam2, hits give low values 1.05 | locus YEL003W, strain gim4, hits give low values 0.975 | locus YEL037C, strain rad23, hits give low values 0.995 | locus YEL061C, strain CIN8 (second series), hits give low values 0.982 | locus YEL061C, strain CIN8, hits give low values 1.02 | locus YER015W, strain faa2, hits give low values 0.993 | locus YER016W, strain bim1, hits give low values 0.979 | locus YER110C, hits give low values 1.02 | locus YER111C, strain swi4, hits give low values 0.976 | locus YER155C, strain BEM2 (second series), hits give low values 0.997 | locus YER155C, strain BEM2, hits give low values 1.01 | locus YER167W, strain BCK2, hits give low values 1.01 | locus YFR010W, strain ubp6, hits give low values 0.98 | locus YGL078C, strain dbp3, hits give low values 1.02 | locus YGL086W, strain mad1, hits give low values 1.01 | locus YGL167C, strain pmr1, hits give low values 0.982 | locus YGL173C, strain kem1, hits give low values 0.974 | locus YGL227W, strain vid30, hits give low values 0.987 | locus YGL240W, strain doc1, hits give low values 0.99 | locus YGL248W, strain PDE1, hits give low values 1.01 | locus YGL253W, strain hxk2, hits give low values 0.987 | locus YGR135W, strain pre9, hits give low values 1.05 | locus YGR229C, strain SMI1, hits give low values 1.01 | locus YGR252W, strain gcn5, hits give low values 1.04 | locus YHR013C, strain ard1, hits give low values 1.02 | locus YHR027C, strain rpn1, hits give low values 1 | locus YHR030C, strain SLT2, hits give low values 1.02 and 0.984 | locus YHR079C, strain IRE1 (second series), hits give low values 1.02 | locus YHR079C, strain IRE1, hits give low values 1.01 | locus YHR094C, strain hxt1, hits give low values 1.01 | locus YHR129C, strain ARP1, hits give low values 1 | locus YHR142W, strain chs7, hits give low values 0.971 | locus YHR200W, strain rpn10, hits give low values 1.03 | locus YIL066C, strain RNR3, hits give low values 1.01 | locus YIL073C, strain SPO22, hits give low values 1.04 | locus YIL125W, strain kgd1, hits give low values 1.02 | locus YIR030C, strain dcg1, hits give low values 1.03 | locus YJL092W, strain hpr5, hits give low values 0.993 | locus YJL095W, strain BCK1 (second series), hits give low values 0.993 | locus YJL095W, strain BCK1, hits give low values 1.02 and 1 | locus YJL115W, strain asf1, hits give low values 0.982 | locus YJL129C, strain trk1, hits give low values 0.964 | locus YJL134W, strain LCB3, hits give low values 1.02 | locus YJL154C, strain vps35, hits give low values 0.999 | locus YJL164C, strain tpk1, hits give low values 1.01 | locus YJL166W, strain qcr8, hits give low values 0.984 | locus YJL168C, strain set2, hits give low values 1.02 | locus YJL187C, strain SWE1 (second series), hits give low values 1.01 | locus YJL187C, strain SWE1, hits give low values 0.992 | locus YJR043C, strain POL32, hits give low values 0.996 | locus YJR066W, strain TOR1, hits give low values 0.999 | locus YJR075W, strain HOC1, hits give low values 1.03 | locus YKL009W, strain mrt4, hits give low values 1.01 | locus YKL068W, hits give low values 1.01 | locus YKL085W, strain MDH1 (second series), hits give low values 1.02 | locus YKL085W, strain MDH1, hits give low values 1.02 | locus YKL160W, strain elf1, hits give low values 0.977 | locus YKL190W, strain CNB1, hits give low values 1.02 | locus YKR001C, strain vps1, hits give low values 1.02 | locus YKR026C, strain gcn3, hits give low values 1 | locus YKR091W, strain srl3, hits give low values 0.986 | locus YLL001W, strain dnm1, hits give low values 0.972 | locus YLL026W, hits give low values 0.996 | locus YLL041C, strain sdh2, hits give low values 0.995 | locus YLR027C, strain aat2, hits give low values 0.991 | locus YLR039C, strain RIC1, hits give low values 1.08 | locus YLR058C, strain SHM2, hits give low values 1.03 | locus YLR102C, strain apc9, hits give low values 1.03 | locus YLR113W, strain HOG1, hits give low values 0.987 | locus YLR221C, strain rsa3, hits give low values 0.99 | locus YLR258W, strain gsy2, hits give low values 1 | locus YLR262C, strain YPT6 (second series), hits give low values 0.977 | locus YLR262C, strain YPT6, hits give low values 1.05 | locus YLR268W, strain sec22, hits give low values 1.01 | locus YLR320W, strain mms22, hits give low values 1 | locus YLR330W, strain CHS5, hits give low values 1.01 | locus YLR342W, strain FKS1 (second series), hits give low values 0.996 | locus YLR342W, strain FKS1, hits give low values 0.977 | locus YLR357W, strain rsc2, hits give low values 0.991 | locus YLR370C, strain arc18, hits give low values 0.984 | locus YLR371W, strain rom2, hits give low values 1.01 | locus YLR384C, strain iki3, hits give low values 0.992 | locus YLR418C, strain cdc73, hits give low values 1.02 | locus YML016C, strain PPZ1, hits give low values 1.01 | locus YML032C, strain rad52, hits give low values 1.02 | locus YML120C, strain ndi1, hits give low values 0.996 | locus YML124C, strain tub3, hits give low values 1.01 | locus YMR058W, strain fet3, hits give low values 0.994 | locus YMR078C, strain ctf18, hits give low values 1.02 | locus YMR125W, strain sto1, hits give low values 0.979 | locus YMR129W, hits give low values 1 | locus YMR205C, strain PFK2, hits give low values 0.987 | locus YMR223W, strain ubp8, hits give low values 1.04 | locus YMR231W, strain pep5, hits give low values 0.988 | locus YMR263W, strain SAP30, hits give low values 1.01 | locus YMR307W, strain GAS1, hits give low values 1 | locus YNL067W, strain RPL9B, hits give low values 1.02 | locus YNL071W, strain lat1, hits give low values 0.996 | locus YNL153C, strain GIM3, hits give low values 1.01 | locus YNL183C, strain NPR1, hits give low values 0.97 | locus YNL209W, strain ssb2, hits give low values 1 | locus YNL233W, strain BNI4, hits give low values 1.01 | locus YNL248C, strain rpa49, hits give low values 1.02 | locus YNL250W, strain rad50, hits give low values 1.05 | locus YNL271C, strain bni1, hits give low values 1.03 | locus YNL298W, strain CLA4, hits give low values 1.02 | locus YNL307C, strain MCK1, hits give low values 1.03 | locus YNL322C, strain KRE1 (second series), hits give low values 0.988 | locus YNL322C, strain KRE1, hits give low values 1.02 | locus YNR049C, strain mso1, hits give low values 0.986 | locus YNR052C, strain pop2, hits give low values 1.02 | locus YOL006C, strain TOP1, hits give low values 1.06 | locus YOL012C, strain htz1 0.693 | locus YOL147C, strain pex11, hits give low values 1.02 | locus YOR001W, strain rrp6, hits give low values 0.985 | locus YOR061W, strain CKA2, hits give low values 1.01 | locus YOR069W, strain VPS5, hits give low values 1.01 | locus YOR070C, strain gyp1, hits give low values 0.987 | locus YOR080W, strain dia2, hits give low values 0.982 | locus YOR083W, strain WHI5, hits give low values 0.977 | locus YOR106W, strain vam3, hits give low values 0.983 | locus YOR136W, strain idh2, hits give low values 1.02 | locus YOR144C, strain elg1, hits give low values 1.01 | locus YOR184W, strain ser1, hits give low values 1.03 | locus YOR231W, strain MKK1, hits give low values 0.976 | locus YOR265W, strain rbl2, hits give low values 0.987 | locus YOR270C, strain vph1, hits give low values 0.996 | locus YOR290C, strain snf2, hits give low values 1.01 | locus YOR316C, strain cot1, hits give low values 1.02 | locus YPL051W, strain arl3, hits give low values 0.982 | locus YPL078C, strain atp4, hits give low values 0.973 | locus YPL106C, strain sse1, hits give low values 1 | locus YPL240C, strain hsp82, hits give low values 0.99 | locus YPL256C, strain CLN2, hits give low values 0.988 | locus YPR119W, strain clb2, hits give low values 1.03 | locus YPR141C, strain kar3, hits give low values 1.02 | locus YPR163C, strain tif3, hits give low values 1.02 | locus YPR167C, strain met16, hits give low values 1.02 | strain wtn01, hits give low values 1.01
